About 2,000 (36%) of roughly 5,500 compounds were called active. Not shown: some 18% with an inconclusive outcome. Rule as the data show it: active = normalized growth mostly below about 0.91 (no sharp cut-off); inconclusive = no clear call, values can overlap the other calls; inactive = mostly above about 0.92. The list shows a part of the results.
Assay: chemical genetic growth profiling, strain panel (AID 1159580);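 also: tested at 20 µM; growth read once vehicle control cultures reached saturation at 30 °C; 1 = growth at the plate median or of vehicle wells; lower values mean less growth of the strain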
Details: S. cerevisiae deletion strains, growth OD

Measured: normalized growth

CC(C)C[C@H]1C(=O)N2CCC[C@H]2[C@]2(O)O[C@](NC(=O)[C@@H]3C=C4c5cccc6[nH]c(Br)c(c56)C[C@H]4N(C)C3)(C(C)C)C(=O)N12
inactive: locus YDR150W, strain NUM1, hits give low values 0.996 | locus YDR363W, strain ESC2, hits give low values 1.02 | locus YER002W, strain NOP16, hits give low values 1.03 | locus YMR263W, strain SAP30, hits give low values 1.01 | locus YNL128W, strain TEP1, hits give low values 1.03 | locus YNL153C, strain GIM3, hits give low values 0.974 | locus YNL175C, strain NOP13, hits give low values 1.04 | locus YNL197C, strain WHI3, hits give low values 1.01 | locus YNL224C, strain SQS1, hits give low values 1.01 | locus YOR083W, strain WHI5 (second series), hits give low values 1.03 | locus YPL241C, strain CIN2, hits give low values 0.989
active: locus YAL040C, strain CLN3, hits give low values 0.741

Reference: PubChem BioAssay AID1159580 (chemical genetic matrix, 2015)
